Source: PubChem BioAssay (Tox21)
Results filed as inconclusive are left out. Where a call stands in place of a potency, no number is given. Values without a mark were called inactive. The source made the active and inactive calls. Calls come from the whole dose curve; as a rule, active = well fitted cell-killing curve with a large enough effect in the repeat runs; inconclusive = weak or mixed curves; inactive = flat fitted curve, though single readings scatter.

test: qHTS assay to identify small molecule antagonists of the estrogen related receptor (ERR) signaling pathway from Tox21 library - cell viability counter screen (AID 1224834); settings: ERR reporter cells viability, CellTiter-Fluor, 17.5 h; series mostly up to 92.4 µM; note: nearly all actives have a fitted effect of over 30% in size
Source text: National Center for Advancing Translational Sciences [NCATS]
NIH Chemical Genomics Center [NCGC]
U.S. Environmental Protection Agency [EPA]
National Institutes of Environmental Health Sciences [NIEHS]
National Toxicology Program [NTP]
U.S. Food and Drug Administration [FDA]
Estrogen related receptors (ERRs), the first orphan nuclear receptors discovered, play an important role in the control of cellular energy metabolism. ERRs are required for high-energy production in response to the environmental challenges. ERR-alpha was also identified as an adverse marker for breast cancer progression; ERR-alpha-positive tumors have a poor prognosis. To screen and to identify environmental compounds that perturb the ERR signaling pathways could provide valuable information for potential therapeutic or preventive measures in the treatment of metabolic disease. To differentiate true ERR antagonists or agonist from cytotoxic substances, the assay is multiplexed with cell viability assay.
Tox21 Assay Protocol Summary:
The ERR cells were dispensed at 2,000 cells/5 ul/well in 1536-well white plates using a Multidrop dispenser. After the assay plates were incubated at a 37 C/5% CO2 incubator for 6 hours, 23 nL of compounds dissolved in DMSO, positive and negative controls or DMSO only was transferred to the assay plate by a pin tool. The plates were incubated at 37 C for 17.5 hours. 1 ul/well of CellTiter-Fluor reagent was added into the assay plates using a Flying Reagent Dispenser. After 30-minute incubation at 37 C/5% CO2, the fluorescence intensity in the plates was measured using a ViewLux plate reader.
Potency is the fitted concentration of half-maximal effect.

Question: Which Potency does the source give for `O=[N+]([O-])c1ccc2ncccc2c1` here?
Answer: The Potency was “inactive”.

Question: For `CC[C@H]1OC(=O)[C@H](C)[C@@H](O[C@H]2C[C@@](C)(OC)[C@@H](O)[C@H](C)O2)[C@H](C)[C@@H](O[C@@H]2O[C@H](C)C[C@H](N(C)C)[C@H]2O)[C@](C)(O)C[C@@H](C)/C(=N\OCOCCOC)[C@H](C)[C@@H](O)[C@]1(C)O`, which Potency is on record?
Answer: The Potency was 14.3 µM (active).

Question: Which Potency does the source give for `CCN(CC)C(=O)N1CCN(C)CC1` here?
Answer: Its Potency is “inactive”.

Question: With `O=NN(CCCl)C(=O)NCCCl` as the compound, how does the Potency read?
Answer: The Potency was “inactive”.

Question: With `Nc1ccc(N=Nc2ccc(N)cc2)cc1` as the compound, how does the Potency read?
Answer: The Potency was 27.3 µM (active).

Question: For `CNC1CCCN(c2c(F)cc3c(=O)c(C(=O)O)cn(C4CC4)c3c2OC)C1` (stereo not given), which Potency is on record?
Answer: The Potency was “inactive”.

Question: With `COc1ccc(-n2nc(C(F)F)cc2-c2ccc(S(C)=O)cc2)cc1` (stereo not given) as the compound, how does the Potency read?
Answer: The Potency was “inactive”.

Question: For `CCCCCCCC(=O)OCCCCCC`, which Potency is on record?
Answer: The Potency was “inactive”.

Question: For `c1ccc(CNc2ncnc3c2ncn3C2CCCCO2)cc1` (stereo not given), which Potency is on record?
Answer: The Potency was “inactive”.

Question: With `CC(C)CC(O)CC(C)C` as the compound, how does the Potency read?
Answer: The Potency was “inactive”.

Question: With `COc1ccc(-c2cc(C(F)F)nn2-c2ccc(S(N)(=O)=O)cc2)cc1F` as the compound, how does the Potency read?
Answer: Its Potency is “inactive”.

Question: With `O=C(O)CNC(=O)c1ccccc1I` as the compound, how does the Potency read?
Answer: The Potency was “inactive”.

Question: Which Potency does the source give for `CCSC(=O)N(CC)CC` here?
Answer: Its Potency is “inactive”.

Question: With `COc1ccc(C)cc1` as the compound, how does the Potency read?
Answer: The Potency was “inactive”.

Question: Which Potency does the source give for `O=C(O)CN1C(=O)c2cccc3cccc(c23)C1=O` here?
Answer: The Potency was “inactive”.

Question: For `C=C(C)c1ccccc1`, which Potency is on record?
Answer: The Potency was “inactive”.

Question: With `CC(C)(O)c1coc(S(=O)(=O)NC(=O)Nc2c3c(cc4c2CCC4)CCC3)c1` as the compound, how does the Potency read?
Answer: The Potency was “inactive”.

Question: Which Potency does the source give for `O=S(=O)(O)CO` here?
Answer: The Potency was “inactive”.

Question: For `CC(=O)OCCC1CCCCC1`, which Potency is on record?
Answer: Its Potency is “inactive”.

Question: Which Potency does the source give for `C[C@@H]1[C@H](O)[C@@H](C)/C=C/C=C\C=C\C=C\C=C\C=C\C=C\[C@H](O[C@@H]2O[C@H](C)[C@@H](O)[C@H](N)[C@@H]2O)C[C@@H]2O[C@](O)(C[C@@H](O)C[C@@H](O)[C@H](O)CC[C@@H](O)C[C@@H](O)CC(=O)O[C@H]1C)C[C@H](O)[C@H]2C(=O)O` (stereo in doubt) here?
Answer: Its Potency is 61.1 µM (active).

Question: For `C=CCOC(=O)COCCC(C)C`, which Potency is on record?
Answer: Its Potency is “inactive”.

Question: Which Potency does the source give for `O=C1OC[C@H](Cc2cccc(O)c2)[C@H]1Cc1cccc(O)c1` here?
Answer: The Potency was “inactive”.

Question: With `O=C(O)/C=C/c1ccc(O)c(O)c1` as the compound, how does the Potency read?
Answer: The Potency was “inactive”.

Question: With `CCC(CO)(CO)[N+](=O)[O-]` as the compound, how does the Potency read?
Answer: The Potency was “inactive”.

Question: Which Potency does the source give for `O=c1[nH]c2cc(C(F)(F)F)c(N3CCOCC3)cc2n(CP(=O)(O)O)c1=O` here?
Answer: The Potency was “inactive”.

Question: With `N[C@@H](Cc1cc(I)c(O)c(I)c1)C(=O)O` as the compound, how does the Potency read?
Answer: Its Potency is “inactive”.

Question: Which viability change, negative = cytotoxic does the source give for `CCCCCCCCCCCCCCN(C)C` here?
Answer: The viability change, negative = cytotoxic was -1.07% [at 19 µM].

Question: For `NC(=O)c1ccccc1[N+](=O)[O-]`, which Potency is on record?
Answer: The Potency was “inactive”.

Question: Which Potency does the source give for `CCOC(=O)C(C)O` (stereo not given) here?
Answer: The Potency was “inactive”.

Question: For `O=C(O)CCCc1c[nH]c2ccccc12`, which Potency is on record?
Answer: Its Potency is “inactive”.

Question: With `COc1cc(NS(=O)(=O)c2ccc(N)cc2)nc(C)n1` as the compound, how does the Potency read?
Answer: Its Potency is “inactive”.

Question: For `CC(C)(C)C(O)/C=C/c1ccc2c(c1)OCO2` (stereo not given), which Potency is on record?
Answer: Its Potency is “inactive”.

Question: With `CC1=CC[C@@H]2C[C@H]1C2(C)C` as the compound, how does the viability change, negative = cytotoxic read?
Answer: The viability change, negative = cytotoxic was 2.93% [at 19 µM].

Question: For `COC(OC)OC`, which Potency is on record?
Answer: Its Potency is “inactive”.

Question: Which Potency does the source give for `BrC(Br)C(Br)Br` here?
Answer: The Potency was “inactive”.

Question: For `CCOC(=O)c1ccc(NC(=O)CN2CCCCC2)cc1`, which Potency is on record?
Answer: Its Potency is “inactive”.

Question: For `CN1CCCN(C(c2ccccc2)c2ccc(Cl)cc2)CC1` (stereo not given), which Potency is on record?
Answer: The Potency was 29.8 µM (active).

Question: Which Potency does the source give for `CCC(CO)(CO)CO` here?
Answer: The Potency was “inactive”.

Question: Which viability change, negative = cytotoxic does the source give for `CCCCCCCCCCCCCOC(=O)CCSCCC(=O)OCCCCCCCCCCCCC` here?
Answer: Its viability change, negative = cytotoxic is -0.449% [at 19 µM].

Question: Which Potency does the source give for `CC(=O)N[C@@H](Cc1ccc(O)cc1)C(=O)O` here?
Answer: Its Potency is “inactive”.
